Where “and” joins values, the source holds several entries; their conditions need not be identical. Equal entries are not always repeated. This is part of a sample that, as a whole, favours compounds with a hit. Of some 79,000 tested, about 15% had one in any assay. No stated cut-off is given here; in the data, active means growth inhibition above about 70%; inactive means the rest.
Experiments:
[1] = NCI Yeast Anticancer Drug Screen. Data for the rad50 strain (AID 155);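 further: 0% = growth of vehicle-only cultures of the same strain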; settings: S. cerevisiae rad50 strain growth inhibition, stronger effect = higher value; at 50.0 µM unless noted
Summary of the method: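 Compounds were tested on a yeast strain with an engineered DNA damage repair alteration; the reported value is growth inhibition normalised to vehicle treatment.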

[2] = NCI Yeast Anticancer Drug Screen. Data for the mec2-1 strain (AID 157); settings: S. cerevisiae mec2-1 strain, stronger effect = higher value; at 50.0 µM unless noted
Summary of the method: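 Yeast mec2-1 mutant treated with compound. Readout: growth inhibition vs vehicle controls.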

[3] = NCI Yeast Anticancer Drug Screen. Data for the sgs1 mgt1 strain (AID 161);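 further: 0% = growth of cultures given vehicle only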; settings: S. cerevisiae sgs1 mgt1 strain, stronger effect = higher value; at 50.0 µM unless noted
Summary of the method: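 Test agents were incubated with a DNA-repair-mutant yeast strain. Growth was then read and compared against vehicle-treated controls.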

[4] = NCI Yeast Anticancer Drug Screen. Data for the cln2 rad14 strain (AID 165);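 further: 0% = growth equal to vehicle treated cultures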; settings: S. cerevisiae cln2 rad14 strain, stronger effect = higher value; at 50.0 µM unless noted
Summary of the method: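 cln2 rad14 yeast strain; compound exposure; growth inhibition read vs vehicle controls.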

[5] = NCI Yeast Anticancer Drug Screen. Data for the bub3 strain (AID 167); settings: S. cerevisiae bub3 mutant strain, stronger effect = higher value; at 50.0 µM unless noted
Summary of the method: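 Growth of a checkpoint-deficient yeast mutant is measured after compound exposure. Values represent inhibition relative to vehicle.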

[6] = NCI Yeast Anticancer Drug Screen. Data for the mlh1 rad18 strain (AID 175); settings: S. cerevisiae mlh1 rad18 strain growth inhibition, stronger effect = higher value; at 50.0 µM unless noted
Summary of the method: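 Yeast w/ defined DNA-repair lesions; compound exposure; growth vs vehicle controls → % inhibition.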

Measured: growth inhibition

C=CCn1c(=O)c2ccccc2[n+]2c(C)c(C(=O)OCC)sc12
inactive: [1] -26.9% | [2] -16.2% | [3] -2.65% | [4] -14.5% | [5] 2.45% | [6] -19.6%

O=C(Nc1ccc(Cl)cc1Cl)c1cc2nc3ccccc3c(=O)n2c2ccccc12
inactive: [1] 29.6% | [2] 13.6% | [3] 12.1% | [4] 7.7% | [5] 17.3% | [6] 30.6%

COc1cccc(C2c3cc4c(cc3OC(C)(O)C2C)OCO4)c1O (stereo unspecified)
inactive: [1] -4.7% | [2] -3.75% | [3] -0.25% | [4] -24.8% | [5] 1.65% | [6] -9.9%

COC1COCOC1C(OC)C1OCOCC1OC (stereo unspecified)
inactive: [1] -2.25% | [2] -12.2% | [3] -8.15% | [4] -46.3% | [5] -4.25% | [6] -2.8%

COC1OC(COC(=O)NCCCCC(=O)C(F)(F)F)C(O)C(O)C1O (stereo unspecified)
inactive: [1] 3.6% | [2] 22.6% | [3] -0.5% | [4] 29.9% | [5] 28.2% | [6] 11.6%

O=C(CC(=O)Nc1ccccc1Cl)NNC(c1cc(N=Nc2ccc(Br)cc2)ccc1O)P(O)O (stereo unspecified)
inactive: [1] 1.8% | [2] 0.3% | [3] 16.6% | [4] 13.4% | [5] -8.25% | [6] -2.35%

c1ccc(N2CN(c3ccccc3)C2)cc1
inactive: [1] -19.4% | [2] -8.25% | [3] 4% | [4] -11.6% | [5] 5.6% | [6] 15.8%

COc1ccc(C(=O)C(=O)c2ccccc2Cl)cc1
inactive: [1] 11.4% | [2] 14.9% | [3] 9.55% | [4] 13.3% | [5] 17.8% | [6] 10.9%

CCN(CC)C(=S)Oc1cc(Cl)c(Cl)cc1Cl
inactive: [1] -5.45% | [2] 3.8% | [3] -5.2% | [4] -2.55% | [5] 18.7% | [6] 21.2%

O=Cc1ccc(OC(=O)Nc2ccc([N+](=O)[O-])cc2)cc1
inactive: [1] 2.65% | [2] 45% | [3] 33.4% | [4] -2.7% | [5] 46.6% | [6] 47.4%

Cc1ccc(S(=O)(=O)N/N=C(\c2nc3ccc(Cl)cc3[nH]c2=O)C(O)c2cccc([N+](=O)[O-])c2)cc1 (stereo unspecified)
inactive: [1] -1.5% | [2] -24% | [3] -9.35% | [4] 11.7% | [5] -22.6% | [6] -0.5%

O=c1cc(-c2ccccc2)[nH]c2c(F)ccc(F)c12
inactive: [1] -27.4% | [2] -46.5% | [3] -34.5% | [4] 11.3% | [5] -34.9% | [6] -18.9%

O=C1CC(Cc2n[nH]c3c2CCCC3)CC(=O)N1
inactive: [1] 4.2% | [2] 3.8% | [3] -4.8% | [4] 7.35% | [5] -2.15% | [6] -7.75%

CC1OC(O[C@H]2CC[C@]3(C)[C@H]4CC=C5[C@@H]6[C@@H](C)[C@H](C)CC[C@]6(C(=O)OC6OC(CO)C(O)C(O)C6O)CC[C@@]5(C(=O)O)[C@]4(C)CC[C@H]3C2(C)C)C(O)C(O)C1O (stereo partly specified)
inactive: [1] -11.8% | [2] -1.8% | [3] -31.6% | [4] -29.5% | [5] -23.2% | [6] -40.5%

C=CCNC(=S)NNc1nc(C)cc(=O)[nH]1
inactive: [1] 30.1% | [2] -27.9% | [3] 11.7% | [4] 5.55% | [5] 5.95% | [6] 4.3%

Cc1cc([N+](=O)[O-])cc(Br)c1N
inactive: [1] 23.1% | [2] 11.1% | [3] -1.6% | [4] 3.25% | [5] 0.25% | [6] 25.4%

C1CN(C23OC4(N5CCOCC5)C5C6CC(C7C6C4C72)C53)CCO1 (stereo unspecified)
inactive: [1] -18.9% | [2] -3% | [3] -3.9% | [4] -43.1% | [5] -0.05% | [6] -11.2%

COc1cc(C)cc2c1C(C)(C)CCC2(C)C
inactive: [1] 5.4% | [2] -24.6% | [3] -5.8% | [4] -7.15% | [5] 16% | [6] -0.65%

Cc1ccc(/C=C2\NC(=S)NC2=O)cc1
inactive: [1] -0.15% | [2] -18.9% | [3] -1.9% | [4] -21.4% | [5] -23.4% | [6] -41.4%

Cc1[nH]c2c(C)ccc(C)c2c(=O)c1Br
inactive: [1] -1.65% | [2] 10% | [3] -1% | [4] -16.7% | [5] -1.7% | [6] 3.2%

O=C1C(O)C(O)C(O)C(O)C1O (stereo unspecified)
inactive: [1] 22.7% and -14.6% | [2] 20.5% and -17.2% | [3] 3.9% and -36.9% | [4] 15.9% and -12.3% | [5] 20.8% and -8.35% | [6] 19.7% and -3.55%

From PubChem BioAssay (NCI)
